Data: the antibiotic and cytotoxicity screens of Wong et al. (2023)
Among all 39,000 compounds or so, about 1,500 (3.8%) were called active. The list comes from a sample in which actives are over-represented; it also holds similar structures and randomly drawn compounds.

Test system: HSkMC (human skeletal muscle cells)
Assay: cytotoxicity call (relative viability < 0.9)
Conditions: 10 µM

| Structure (SMILES) | cytotoxicity call |
| --- | --- |
| C[C@H](CO)N1C[C@H](C)[C@H](CN(C)C(=O)Nc2ccc(C(F)(F)F)cc2)Oc2c(NS(=O)(=O)c3ccc(Cl)cc3)cccc2C1=O | active |
| C=CCC[C@H](Cc1ccc(F)cc1)C(=O)OC[C@@H](Cc1c[nH]c2ccccc12)NC(=O)[C@H](CC=C)CC(=O)N(CCO)Cc1ccccc1 | active |
| C[C@@H]1CCCCO[C@H](CN(C)Cc2ccc(Cl)c(Cl)c2)[C@@H](C)CN([C@@H](C)CO)C(=O)c2cc(NC(=O)Nc3ccc(C(F)(F)F)cc3)ccc2O1 | inactive |
| NC1CCN(Cc2ccccc2)CC1 | inactive |
| CCCCCN1CC=C[C@@]23O[C@@H]4C=CCOC(=O)[C@@H]4[C@H]2C(=O)N([C@@H](C)CO)[C@@H]3C1=O | inactive |
| C[C@@H]1CCCCO[C@@H](CN(C)C(=O)C2CCCCC2)[C@@H](C)CN([C@@H](C)CO)C(=O)c2cc(NC(=O)Nc3ccc4c(c3)OCO4)ccc2O1 | inactive |
| Cc1noc(C)c1S(=O)(=O)Nc1cccc2c1O[C@@H](CN(C)Cc1ccc3c(c1)OCO3)[C@@H](C)CN([C@@H](C)CO)C2=O | inactive |
| COc1ccccc1C#Cc1ccc2c(c1)O[C@@H](CN(C)Cc1cccnc1)[C@H](C)CN([C@@H](C)CO)S2(=O)=O | active |
| C[C@H]1CN([C@@H](C)CO)C(=O)Cc2cc(NC(=O)CCC(F)(F)F)ccc2O[C@H]1CN(C)Cc1ccc(-c2ccccc2)cc1 | inactive |
| COc1ccc(S(=O)(=O)Nc2ccc3c(c2)C(=O)N([C@@H](C)CO)C[C@H](C)[C@@H](CN(C)Cc2ccc(Cl)c(Cl)c2)O3)cc1 | active |
| Cc1noc(C)c1NC(=O)Nc1ccc2c(c1)C(=O)N([C@H](C)CO)C[C@H](C)[C@H](CN(C)C(=O)Cc1ccccc1)OCCCC[C@@H](C)O2 | inactive |
| CNCC1CCOCC1 | inactive |
| COc1ccc(S(=O)(=O)Nc2ccc3c(c2)CC(=O)N([C@H](C)CO)C[C@@H](C)[C@H](CN(C)Cc2ccc(-c4ccccc4)cc2)O3)cc1 | active |
| C[C@@H]1CCCCO[C@H](CN(C)Cc2ccc(Cl)c(Cl)c2)[C@@H](C)CN([C@@H](C)CO)C(=O)c2cc(NS(=O)(=O)c3ccccc3)ccc2O1 | active |
| CO[C@H]1CN(C)C(=O)c2ccc(NC(=O)Nc3ccc(Cl)cc3)cc2OC[C@@H](C)N(C(=O)Nc2c(C)noc2C)C[C@H]1C | inactive |
| CCCN(C)C[C@H]1OCCCC[C@H](C)Oc2ccc(NC(=O)NC3CCCCC3)cc2C(=O)N([C@@H](C)CO)C[C@H]1C | inactive |
| Cc1ccc(S(=O)(=O)Nc2ccc3c(c2)C(=O)N([C@@H](C)CO)C[C@H](C)[C@H](CN(C)Cc2ccc(C(=O)O)cc2)OCCCC[C@@H](C)O3)cc1 | inactive |
| C[C@@H]1CCCCO[C@H](CN(C)CC2CCCCC2)[C@H](C)CN([C@H](C)CO)C(=O)c2cc(NC(=O)Nc3ccc(C(F)(F)F)cc3)ccc2O1 | active |
| C[C@@H]1CCCCO[C@H](CN(C)S(=O)(=O)c2ccccc2)[C@H](C)CN([C@@H](C)CO)C(=O)c2cc(NC(=O)Nc3ccc(F)cc3)ccc2O1 | inactive |
| C[C@H]1CN([C@@H](C)CO)C(=O)c2cc(NC(=O)Nc3ccc(C(F)(F)F)cc3)ccc2O[C@@H]1CN(C)Cc1ccncc1 | inactive |
| COCCCNc1ncnc(N)c1[N+](=O)[O-] | inactive |
| C[C@H]1CN([C@@H](C)CO)C(=O)Cc2cc(NC(=O)CCCCCC(=O)Nc3ccccc3N)ccc2O[C@H]1CN(C)Cc1ccc(-c2ccccc2)cc1 | inactive |
| C[C@@H]1CN([C@@H](C)CO)C(=O)Cc2cc(NC(=O)Cc3cn(C)c4ccccc34)ccc2O[C@@H]1CN(C)Cc1ccc(Cl)c(Cl)c1 | inactive |
| CN(C)C(=O)C[C@H]1C=C[C@@H](NC(=O)C2CCOCC2)[C@H](CO)O1 | inactive |

| Structure (SMILES) | cytotoxicity call |
| --- | --- |
| C[C@@H]1CN([C@@H](C)CO)C(=O)c2cc(NC(=O)NC3CCCCC3)ccc2O[C@@H](C)CCCCO[C@@H]1CN(C)C(=O)Nc1ccc2c(c1)OCO2 | inactive |
| C[C@@H]1CN([C@@H](C)CO)C(=O)c2cc(NC(=O)Nc3ccc(C(F)(F)F)cc3)ccc2O[C@@H](C)CCCCO[C@@H]1CN(C)S(=O)(=O)c1cccs1 | inactive |
| C[C@H](CO)N1C[C@H](C)[C@@H](CN(C)S(=O)(=O)c2ccc(F)cc2)Oc2ccc(NC(=O)Nc3ccc(C(F)(F)F)cc3)cc2C1=O | inactive |
| C[C@@H]1CN([C@H](C)CO)C(=O)c2cccc(NC(=O)Nc3ccc(C(F)(F)F)cc3)c2O[C@H]1CN(C)CC1CCCCC1 | active |
| C[C@@H]1CN([C@@H](C)CO)S(=O)(=O)c2ccc(C#CCC3CCCC3)cc2O[C@@H]1CN(C)C(=O)c1cnccn1 | inactive |
| C[C@H](CO)N1C[C@H](C)[C@@H](CN(C)Cc2ccc(C(=O)O)cc2)OCCCC[C@H](C)Oc2ccc(NC(=O)Nc3ccccc3)cc2C1=O | inactive |
| C[C@@H]1CN([C@@H](C)CO)C(=O)Cc2cc(NS(=O)(=O)c3cn(C)cn3)ccc2O[C@H]1CN(C)S(=O)(=O)c1ccc(F)cc1 | inactive |
| COc1ccc(NC(=O)Nc2ccc3c(c2)CC(=O)N([C@@H](C)CO)C[C@@H](C)[C@@H](CN(C)Cc2ccc(C(F)(F)F)cc2)O3)cc1 | inactive |
| O=C1OCC=C[C@H]2O[C@@]34C=CCN(Cn5nnc6ccccc65)C(=O)[C@H]3N(CCO)C(=O)[C@@H]4[C@@H]12 | inactive |
| Cc1noc(C)c1NC(=O)Nc1ccc2c(c1)C(=O)N([C@H](C)CO)C[C@@H](C)[C@@H](CN(C)Cc1ccccc1)OCCCC[C@@H](C)O2 | inactive |
| COc1ccccc1C(=O)Nc1ccc2c(c1)C(=O)N(C)[C@H]1CC[C@H](CC(=O)NCc3ccc(Cl)c(Cl)c3)O[C@@H]1CO2 | inactive |
| CCCn1c(=O)[nH]c(=O)c2[nH]cnc21 | inactive |
| Cc1noc(C)c1NC(=O)Nc1ccc2c(c1)C(=O)N([C@@H](C)CO)C[C@H](C)[C@@H](CN(C)Cc1ccc(C(F)(F)F)cc1)O2 | inactive |
| C[C@@H]1CN([C@H](C)CO)C(=O)c2cc(NC(=O)Nc3ccc4c(c3)OCO4)ccc2O[C@H]1CN(C)C(=O)Nc1cccc2ccccc12 | inactive |
| COc1ccc([Si](C)(C)[C@H]2[C@H](CCO)O[C@@]3(C(=O)N(Cc4cccc(N5C(=O)c6cccc7cccc5c67)c4)c4ccccc43)[C@@H]2C)cc1 | inactive |
| C[C@@H]1CN([C@H](C)CO)C(=O)c2cccc(NC(=O)C3CCCCC3)c2O[C@H]1CN(C)Cc1ccc(Oc2ccccc2)cc1 | inactive |
| c1ccc2c(c1)-c1ccc3ccc4cccc5cc-2c1c3c45 | inactive |
| COc1ccc(CN(C)C[C@H]2Oc3ccc(NC(=O)Nc4ccc(C(F)(F)F)cc4)cc3C(=O)N([C@H](C)CO)C[C@H]2C)cc1 | inactive |
| C[C@H]1CN([C@@H](C)CO)C(=O)c2cccc(NC(=O)c3nc4ccccc4s3)c2O[C@H]1CN(C)S(C)(=O)=O | inactive |
| CCC(=O)Nc1ccc2c(c1)OC[C@@H](C)N(C(=O)CN1CCOCC1)C[C@H](C)[C@H](OC)CN(C)C2=O | inactive |
| S=C1C=C(N2CCCCC2)C[C@H](c2ccc(Cl)cc2)S1 | inactive |
| CC(=O)O[C@H]1CC(C)(C)C[C@H]2[C@]13CO[C@@]21CC[C@H]2[C@@]4(C)CC[C@H](O[C@@H]5OC[C@H](O[C@@H]6O[C@H](CO)[C@@H](O)[C@H](O)[C@H]6O[C@@H]6OC[C@@H](O[C@@H]7O[C@H](CO)[C@@H](O)[C@H](O)[C@H]7O)[C@H](O)[C@H]6O)[C@H](O)[C@H]5O[C@@H]5O[C@H](CO)[C@@H](O)[C@H](O)[C@H]5O)[C@@](C)(CO)[C@@H]4CC[C@@]2(C)[C@]1(C)C[C@H]3O | active |
| CCCNC(=O)N(C)C[C@@H]1Oc2cc(C#Cc3cccc(F)c3)ccc2S(=O)(=O)N([C@H](C)CO)C[C@@H]1C | inactive |
